Assay outcomes (PubChem)
An excerpt weighted towards active compounds, which were near 4.1% of everything screened.
EBV LMP1 NFkB: inhibitors of Epstein-Barr LMP1-induced NF-kappaB reporter | LMP1-induced NF-kappaB luciferase reporter cells, luminescence | inhibition, % at 12.5 µM | hit rate 0.69% among 350,000 | AID 504558; in the data active = inhibition above about 41%; inconclusive = no clear call, values can overlap the other calls;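 also: 0% = neutral control wells and 100% = reference inhibitor control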
TWEAK-Fn14 inh: blocks TWEAK-Fn14 interaction in a reporter cell assay; TWEAK-stimulated Fn14 reporter cells, luciferase luminescence, 8 h; inhibition, % at 10 µM; hit rate 2% among 360,000; AID 1159606; in the data active = inhibition above about 50%
TROY signal inh: blocks TROY-dependent signaling in reporter cells; Q293 LMP1-TROYcd NF-kB luciferase reporter, 4 h; inhibition, % at 10 µM; hit rate 0.98% among 360,000;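 active = compounds whose plate-normalised and pattern-corrected inhibition of the luciferase reporter signal at the single screening dose is 50% or more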
MITF TRPM1 inh: MITF TRPM1 promoter inhibition in SK-MEL-5 cells; hit rate 0.83% among 330,000; SK-MEL-5 TRPM1 promoter luciferase, 24 h; inhibition, % at 12.5 µM;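 active = mean inhibition across replicates of 60% or more, whatever share of single replicates reaches that level; inconclusive = some that reach 60%, reason not given; inactive = mean inhibition across replicates below 60%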
Shn3 3UTR inh: Schnurri-3 reporter inhibition in Clone20 osteoblasts. inhibition, % at 12.5 µM. Clone20 osteoblast Shn3 3'UTR firefly luciferase, 24 h. hit rate 0.52% among 360,000. AID 588674;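 active = mean inhibition of at least 75% with every replicate also reaching 75%; inconclusive = mean inhibition at least 75% but some replicate below; inactive = mean inhibition below 75%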;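 also: 0% = median of neutral control wells and 100% = pilot-screen positive control compound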
Peg3 prom inh: Peg3 promoter activity inhibition. HeLa PEG-Prom luciferase reporter, luminescence, overnight. hit rate 1.7% among 360,000. inhibition, % at 20 µM;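 active = inhibition of at least 50% at 20 µM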
* hit, by the source's call; ? = inconclusive; . = no result shown; ! = not confirmed by another sample.

SMILES | EBV LMP1 NFkB | TWEAK-Fn14 inh | TROY signal inh | MITF TRPM1 inh | Shn3 3UTR inh | Peg3 prom inh
Cc1ccc2nc(-c3ccc(S(=O)(=O)N4CCCCC4)cc3)cn2c1 | -21 | 30 | 52* | -16 | 1 | -133
CC1S/C(=C(\C#N)C(=O)NCc2ccco2)N(Cc2ccco2)C1=O (centres undefined) | 41* | 6 | 18 | 3 | 1 | 13
O=C(CSc1c(Cl)cccc1Cl)NC1CCCc2ccccc21 (centres undefined) | 1 | -5 | 12 | -3 | -2 | 14
CC[N+]1(C)CCC(O)(/C=C/c2ccccc2)C(C(=O)/C=C/c2ccccc2)C1 (centres undefined) | -3 | 65* | 12 | 66* | 99* | 97*
C=C(C)COc1ccc(C2NC(=O)c3ccccc3O2)cc1OCC (centres undefined) | -12 | 19 | -5 | 5 | -9 | 8
CCOc1ccc(OCc2cccc(C(=O)N3CCOCC3)c2)cc1 | 84* | 12 | -83 | 56 | 70 | 21
COC(=O)c1ccc(-n2c(C)cc(C(=O)CSc3ccc(NC(C)=O)cc3)c2C)cc1 | -13 | 35 | 40 | -2 | 1 | 7
COC(=O)CNC(=O)CN1C(=O)N(c2ccccc2)C(N(O)C(=O)Nc2ccccc2)C1(C)C (centres undefined) | -4 | 81* | -9 | 4 | -19 | 0
CCOC(=O)c1sc(NC(=O)Nc2cccc(Cl)c2)cc1C | -18 | 75* | 31 | -60 | 24 | -124
CC(CCC(C)C(C)(C)C)[C@@H]1CC[C@H]2C3C[C@H](OS(O)(=S)=S)[C@H]4C[C@H](OS(O)(=S)=S)[C@@H](OS(O)(=S)=S)C[C@]4(C)[C@H]3CC[C@]12C (some centres undefined) (tested in a mixture with another compound) | 0 | -58 | 36 | -21 | 21 | 58*
Clc1ccc(-c2nnc(Sc3nc4ccccc4o3)c3ccccc23)cc1 | -15 | 24 | -19 | -22 | -24 | 25
COc1ccc(NC(=O)N2CCCC(c3nc(-c4ccc(OC)cc4)no3)C2)cc1 (centres undefined) | 9 | 36 | 33 | -4 | 7 | -122
O=C(Nc1nc(-c2ccccn2)cs1)c1cccc(-n2cnnn2)c1 | 30 | -8 | -5 | 42 | 98* | 40
O=C(O/N=C1\CCCc2ccccc21)c1cccs1 | -3 | -23 | 80* | -8 | -6 | -15
CC12CCC(=O)N1C(C(=O)Nc1nc(-c3ccccc3Cl)cs1)CS2 (centres undefined) | -22 | -15 | -17 | -62 | -29 | -156
CC[n+]1ccc(/C=C/c2ccc(N(C)C)cc2)c2ccccc21 | ? | 36 | 47 | 88* | 88* | 50
O=C1CC(NNc2nc3ccccc3s2)C(=O)N1c1ccccc1 (centres undefined) | -14 | 4 | 61* | 4 | 13 | -1
CN(C)c1ccc(C=c2c3ccccc3n3c2c2c([n+]3C)CCCC2)cc1 | 42* | 63* | 48 | 98* | 91* | 102*
NC(=O)c1cc([N+](=O)[O-])ccc1NCC1CCCCC1 | 5 | -10 | -50 | -51 | -29 | -121
CC(C)c1nc(C(=O)N2CCCC(CCC(=O)N(C)CCc3ccccn3)C2)cs1 (centres undefined) | 11 | 3 | -6 | 4 | -3 | 3
C=CC[n+]1c(-c2ccc(C)cc2)csc1Nc1c(C)n(C)n(-c2ccccc2)c1=O | -3 | 11 | 16 | 3 | 21 | 16
CN(C)C(=O)c1nc2ccccc2s1 | -11 | 18 | 21 | -25 | -49 | -101
O=C(Nc1ccc(-c2nc3ccccc3[nH]2)cc1)c1ccccc1NS(=O)(=O)c1ccc(F)cc1 | 6 | 8 | 58* | -1 | -15 | -18
COc1cccc(NC(=S)/C(=C(\[O-])c2ccc(OC(F)F)cc2)[n+]2ccccc2)c1 | -3 | 32 | -48 | 6 | -1 | -75
COc1ccc(CN2C3CCCC2CC(NC(=O)Nc2ccccc2C)C3)cc1 (centres undefined) | 2 | 62* | 13 | -14 | 2 | -9
SMILES | EBV LMP1 NFkB | TWEAK-Fn14 inh | TROY signal inh | MITF TRPM1 inh | Shn3 3UTR inh | Peg3 prom inh
Cc1ccc(NC(=O)C(=O)Nc2ccccn2)cc1 | 56* | 86* | 57* | 3 | 13 | 0
O=C(NC1CC1)c1ccc2nc([C@H]3C[C@H](O)[C@@H](CO)O3)[nH]c2c1 | . | 19 | 3 | . | -18 | -1
N#CC1=C(N)OC2=C(C(=O)CCC2)C12C(=O)N1CCCc3cccc2c31 (centres undefined) | 84* | -1 | -1 | 12 | 16 | -1
CCc1ccc(-n2cccc2/C=C2/C(=N)N3C(=NC2=O)SN=C3S(C)(=O)=O)cc1 | -13 | -6 | 59* | 9 | -34 | -22
Cc1onc(-c2ccccc2Cl)c1C(=O)Nc1nnc(-c2ccc(Cl)cc2Cl)s1 | -5 | 3 | 27 | -4 | -14 | 8
O=C(C[n+]1cc(-c2ccc(Cl)cc2)n2c1CCCCC2)c1ccccc1 | -3 | -18 | -48 | 0 | -11 | -58
CN(Cc1ccccc1)c1nc(N)c([N+](=O)[O-])c(NCc2ccccc2)n1 | 72* | -23 | 26 | -3 | 10 | 38
CC(=O)OCCNc1cc(N2CCN(C)CC2)c2noc3c2c1C(=O)c1ccccc1-3 | -5 | -8 | -16 | . | 0 | 3
COc1cccc(-c2ccc3ncnc(NCc4cc(C)cs4)c3c2)c1 | 33 | 77* | 42 | -1 | -5 | 24
O=C1CCC2(CCCCC2)N1 | 0 | 7 | -11 | 3 | -11 | 14
CCN(CC)CCCNc1nc2ccccc2c2[nH]c3ccc(OC)cc3c12 | -32 | 5 | 69* | 102* | 92* | 99*
COC(=O)c1cc(=O)n(CCc2ccc(OC)c(OC)c2)c(=Nc2ccc(F)c(Cl)c2)s1 | -30 | 60* | 9 | 7 | 50 | 99*
Cc1cc(C)nc(SCc2nnc(SCc3ccccc3Cl)o2)n1 | -7 | -4 | 10 | -6 | 17 | 10
CCC(=O)NC(Nc1cc(C)cc(C)n1)(C(F)(F)F)C(F)(F)F | 4 | -7 | 9 | -3 | -14 | 7
Cc1cccc(N=Nc2ccc(O)c3ncccc23)c1 | 52* | 90* | -37 | 71* | 87* | -102
O=C(N/N=C/c1coc2ccc(Cl)cc2c1=O)c1ccc(O)cc1 | -4 | 70* | 25 | 13 | 18 | 16
O=C(CCCN1C(=O)/C(=C/c2ccco2)SC1=S)Nc1ccccc1C(=O)O | -7 | 3 | 9 | -10 | -11 | -1
COc1cccc(C(=O)NC(=S)Nn2cnnc2)c1OC | 3 | 57* | 4 | -2 | 3 | -9
Cc1nc2ccccc2c(=O)n1Cc1ccco1 | . | 1 | -1 | . | 5 | 9
C[C@]12c3[nH]c4cc(-c5ccco5)ccc4c3CCN1C(=O)[C@@H](CC(=O)NCCC1=CCCCC1)C[C@@H]2C(=O)N1CCOCC1 | -2 | 16 | 5 | 6 | 9 | 23
O=C1c2ccccc2C(=O)N1CCN1CCOCC1 | -5 | -9 | 0 | 12 | 1 | -1
COc1ccccc1CNC(=O)CCCc1cn(C)c2ccccc12 | -3 | 3 | -12 | 1 | 8 | 3
Cc1ccc(S(=O)(=O)N2CC=C(c3c(C)n(C)c4ccccc34)CC2)cc1 | 2 | 43 | 71* | -3 | -4 | 8
Cc1ccc(-c2nc(N/N=C/c3ccncc3)c3ccccc3n2)cc1 | 2 | 76* | 43 | -6 | 41 | -23
COc1ccc([N+](=O)[O-])cc1NC(=O)C(C)c1ccccc1 (centres undefined) | 5 | -2 | 13 | 3 | 11 | 22
